Laboratory results as given in the supplement of paper PMC7380943.

Legend:
[1] = test system: CLZ3 (HCA2 human fibroblast dual HR-NHEJ reporter); assay: NHEJ repair efficiency (GFP+ cells) relative to control (log10 fold); higher = more non-homologous end joining; settings: 5 µM; doxycycline 0.5 ug/mL
[2] = test system: CLZ3 (HCA2 human fibroblast dual HR-NHEJ reporter); assay: HR repair efficiency (tdTomato+ cells) relative to control (log10 fold); higher = more homologous recombination; settings: 5 µM; doxycycline 0.5 ug/mL
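Wherever HR repair efficiency (tdTomato+ cells) relative to control is given: compound given one day before doxycycline, which switches on I-SceI endonuclease expression to create double-strand breaks within the integrated reporter.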
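Wherever NHEJ repair efficiency (GFP+ cells) relative to control is given: compound given one day ahead of doxycycline, which switches on I-SceI endonuclease to cut the chromosomally integrated reporter and create DSBs.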

Structure (SMILES)	NHEJ repair efficiency (log10) [1]	HR repair efficiency (log10) [2]
COc1ccc(CCO[C@@H]2O[C@H](CO[C@@H]3OC[C@H](O)[C@H](O)[C@H]3O)[C@@H](OC(=O)/C=C/c3ccc(O)c(OC)c3)[C@H](O[C@@H]3O[C@@H](C)[C@@H](O)[C@@H](O)[C@H]3O)[C@H]2O)cc1O [Angoroside C]	0.0985	0.3
CCCCCCCCCCCCCCCC(=O)O [Palmitic Acid]	0.0513	0.0657
COC(=O)C1=CO[C@@H](O[C@@H]2O[C@H](CO)[C@@H](O)[C@H](O)[C@H]2O)[C@H]2[C@@H]1C(=O)C[C@@H]2C [Verbenalin]	0.0793	0.178
C[C@@H]1CC[C@@]2(OC1)O[C@H]1C[C@H]3[C@@H]4CC=C5C[C@@H](O[C@@H]6O[C@H](CO)[C@@H](O)[C@H](O)[C@H]6O)CC[C@]5(C)[C@H]4CC[C@]3(C)[C@H]1[C@@H]2C [Diosgenin glucoside]	-0.0975	0.0102
CCCCCCCC/C=C\CCCCCCCC(=O)OCC(COC(=O)CCCCCCC/C=C\CCCCCCCC)OC(=O)CCCCCCC/C=C\CCCCCCCC [Glycerol Trioleate]	-0.000616	0.0182
O=c1cc(-c2ccc(O)cc2)oc2c([C@@H]3O[C@H](CO)[C@@H](O)[C@H](O)[C@H]3O)c(O)cc(O)c12 [Vitexin]	0.172	0.126
C[C@@H](CC[C@@]1(O)O[C@H]2C[C@H]3[C@@H]4CC[C@@H]5C[C@@H](O[C@@H]6O[C@H](CO)[C@H](O)[C@H](O)[C@H]6O[C@@H]6O[C@H](CO)[C@@H](O)[C@H](O)[C@H]6O)CC[C@]5(C)[C@H]4CC[C@]3(C)[C@H]2[C@@H]1C)CO[C@@H]1O[C@H](CO)[C@@H](O)[C@H](O)[C@H]1O [Timosaponin b- II]	0.192	-0.131
